This passage reports binding signal results from article PMC7862700, “An all-to-all approach to the identification of sequence-specific readers for epigenetic DNA modifications on cytosine”.

Assay in all cases: DAPPL (digital affinity profiling via proximity ligation, sequencing); 10 mM Tris-HCl pH 7.5, 50 mM NaCl, 1 mM DTT, 4% glycerol, room temperature, 30 min; GST-TFs on glutathione beads, 16-mer random dsDNA library, 0.1% formaldehyde crosslink after washing; high values mean tight binding
For one assay, the target named is T1, FEV (Homo sapiens, UniProt Q99581 1-238).
T1 sequence: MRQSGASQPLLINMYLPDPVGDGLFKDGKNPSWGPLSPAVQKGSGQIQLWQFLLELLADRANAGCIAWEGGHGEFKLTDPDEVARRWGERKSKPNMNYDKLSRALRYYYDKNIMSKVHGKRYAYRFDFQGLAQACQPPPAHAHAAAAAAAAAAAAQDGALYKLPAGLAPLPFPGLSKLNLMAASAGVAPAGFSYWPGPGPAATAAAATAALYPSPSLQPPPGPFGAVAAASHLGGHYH
As to conditions: protein: recombinant; tags: N-terminal GST; dsDNA, one strand shown. Summed up: (§1)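 Yeast served to express human transcription factors as GST fusions, which were then captured on glutathione beads and labelled with DNA barcodes. Pooled with a tag-only sample, they were incubated with 200 nmole of a 16-mer random double-stranded DNA library for 30 min at room temperature in Tris/NaCl/DTT/glycerol buffer, washed, crosslinked with 0.1% formaldehyde, ligated by proximity, amplified by PCR and sequenced. Dividing each hexamer's read frequency for a factor by its frequency for the tag-only sample gives the binding signal.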

For the next assay, the target named is ETV5 (Homo sapiens, UniProt P41161 1-510). The following applies: protein: recombinant; tags: N-terminal GST; dsDNA, one strand shown. Summed up:
as §1

The target in another assay is HSF1 (Homo sapiens, UniProt Q00613 1-529). As to conditions: protein: recombinant; tags: N-terminal GST; chain copies: 3; dsDNA, one strand shown. Summed up:
as §1

In a further assay the target is T2, SPIC (Homo sapiens, UniProt Q8N5J4 1-248).
T2 sequence: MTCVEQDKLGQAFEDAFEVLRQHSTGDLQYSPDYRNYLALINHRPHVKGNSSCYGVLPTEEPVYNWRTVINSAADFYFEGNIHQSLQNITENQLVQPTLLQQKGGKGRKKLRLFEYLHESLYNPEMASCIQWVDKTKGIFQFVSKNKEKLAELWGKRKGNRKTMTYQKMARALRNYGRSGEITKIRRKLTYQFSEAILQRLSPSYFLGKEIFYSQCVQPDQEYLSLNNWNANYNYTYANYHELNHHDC
As to conditions: protein: recombinant; tags: N-terminal GST; dsDNA, one strand shown. In short, it runs like this: as §1

The next assay addresses ELF4 (Homo sapiens, UniProt Q99607 1-663). The following applies: protein: recombinant; tags: N-terminal GST; dsDNA, one strand shown. In short, it runs like this:
as §1

The next assay has as its target T3, ELK4 (Homo sapiens, UniProt P28324-2 1-405).
T3 sequence: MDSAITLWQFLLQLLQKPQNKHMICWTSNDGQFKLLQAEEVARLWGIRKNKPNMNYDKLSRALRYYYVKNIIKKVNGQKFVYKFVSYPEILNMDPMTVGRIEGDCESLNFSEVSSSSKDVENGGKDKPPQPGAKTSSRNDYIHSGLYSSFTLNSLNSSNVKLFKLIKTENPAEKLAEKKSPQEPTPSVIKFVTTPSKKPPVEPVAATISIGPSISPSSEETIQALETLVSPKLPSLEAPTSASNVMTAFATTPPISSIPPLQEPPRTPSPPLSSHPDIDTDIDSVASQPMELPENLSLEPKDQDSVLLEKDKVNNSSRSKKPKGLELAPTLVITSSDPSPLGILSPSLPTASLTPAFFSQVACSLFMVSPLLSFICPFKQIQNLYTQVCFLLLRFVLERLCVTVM
As to conditions: protein: recombinant; tags: N-terminal GST; dsDNA, one strand shown. Summed up:
as §1

Another assay addresses T4, ETV2 (Homo sapiens, UniProt O00321 1-342).
T4 sequence: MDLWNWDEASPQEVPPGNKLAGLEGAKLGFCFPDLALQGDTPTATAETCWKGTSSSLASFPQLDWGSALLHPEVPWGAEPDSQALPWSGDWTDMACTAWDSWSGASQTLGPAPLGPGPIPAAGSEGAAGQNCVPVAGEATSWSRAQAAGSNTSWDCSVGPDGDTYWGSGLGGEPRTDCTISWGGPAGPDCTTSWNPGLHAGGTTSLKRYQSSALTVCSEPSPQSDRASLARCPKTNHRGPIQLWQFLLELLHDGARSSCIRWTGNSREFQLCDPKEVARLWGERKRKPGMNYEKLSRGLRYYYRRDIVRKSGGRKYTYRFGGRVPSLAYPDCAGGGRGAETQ
As to conditions: protein: recombinant; tags: N-terminal GST; dsDNA, one strand shown. Summed up: as §1

The target of the next assay is T5, ELF3 (Homo sapiens, UniProt P78545 1-371).
T5 sequence: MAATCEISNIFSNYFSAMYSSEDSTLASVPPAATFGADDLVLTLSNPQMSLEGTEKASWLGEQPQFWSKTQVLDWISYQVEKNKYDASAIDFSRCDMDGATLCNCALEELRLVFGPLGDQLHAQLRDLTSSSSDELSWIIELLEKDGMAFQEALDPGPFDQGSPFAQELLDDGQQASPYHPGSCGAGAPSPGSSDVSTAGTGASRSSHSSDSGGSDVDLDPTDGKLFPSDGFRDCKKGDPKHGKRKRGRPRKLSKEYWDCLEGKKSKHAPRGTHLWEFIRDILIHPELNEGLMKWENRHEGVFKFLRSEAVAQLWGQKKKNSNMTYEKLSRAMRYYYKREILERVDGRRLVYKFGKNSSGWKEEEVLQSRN
The following applies: protein: recombinant; tags: N-terminal GST; dsDNA, one strand shown. Summed up:
as §1

Another assay addresses CRX (Homo sapiens, UniProt O43186 1-299). The following applies: protein: recombinant; tags: N-terminal GST; dsDNA, one strand shown. Summed up: as §1
In another assay the target is ETV1 (Homo sapiens, UniProt P50549 1-477). The following applies: protein: recombinant; tags: N-terminal GST; dsDNA, one strand shown. Summed up: as §1
A further assay concerns the target T6, ERF (Homo sapiens, UniProt P50548 1-548).
T6 sequence: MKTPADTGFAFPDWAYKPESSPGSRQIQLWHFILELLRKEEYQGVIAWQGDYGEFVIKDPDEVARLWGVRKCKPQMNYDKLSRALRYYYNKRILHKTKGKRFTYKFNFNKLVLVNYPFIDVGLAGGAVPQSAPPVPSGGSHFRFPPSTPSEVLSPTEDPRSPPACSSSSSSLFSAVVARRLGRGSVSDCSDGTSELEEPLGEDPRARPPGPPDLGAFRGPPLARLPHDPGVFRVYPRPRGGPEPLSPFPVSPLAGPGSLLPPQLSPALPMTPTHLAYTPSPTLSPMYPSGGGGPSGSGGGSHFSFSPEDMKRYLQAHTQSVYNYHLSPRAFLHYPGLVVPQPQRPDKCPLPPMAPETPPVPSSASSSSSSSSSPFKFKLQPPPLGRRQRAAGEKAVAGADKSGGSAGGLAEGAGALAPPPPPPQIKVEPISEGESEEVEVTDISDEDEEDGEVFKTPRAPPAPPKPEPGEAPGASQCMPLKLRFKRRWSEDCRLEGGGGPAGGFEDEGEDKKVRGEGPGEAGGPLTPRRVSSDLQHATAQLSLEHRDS
As to conditions: protein: recombinant; tags: N-terminal GST; dsDNA, one strand shown. In short, it runs like this:
as §1

A further assay addresses T7, ETV3L (Homo sapiens, UniProt Q6ZN32 1-361).
T7 sequence: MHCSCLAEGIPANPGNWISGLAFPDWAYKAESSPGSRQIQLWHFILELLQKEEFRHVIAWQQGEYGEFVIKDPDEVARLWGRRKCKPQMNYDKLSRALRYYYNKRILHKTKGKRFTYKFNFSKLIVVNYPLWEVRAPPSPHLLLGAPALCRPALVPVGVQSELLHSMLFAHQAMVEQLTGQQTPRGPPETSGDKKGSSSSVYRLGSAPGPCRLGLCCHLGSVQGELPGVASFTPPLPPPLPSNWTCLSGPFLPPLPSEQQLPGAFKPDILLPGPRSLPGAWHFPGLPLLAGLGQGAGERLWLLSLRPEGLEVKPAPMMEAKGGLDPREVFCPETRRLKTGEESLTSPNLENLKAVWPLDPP
The following applies: protein: recombinant; tags: N-terminal GST; dsDNA, one strand shown. Summed up: as §1

The next assay concerns the target T8, ETS2 (Homo sapiens, UniProt P15036 1-469).
T8 sequence: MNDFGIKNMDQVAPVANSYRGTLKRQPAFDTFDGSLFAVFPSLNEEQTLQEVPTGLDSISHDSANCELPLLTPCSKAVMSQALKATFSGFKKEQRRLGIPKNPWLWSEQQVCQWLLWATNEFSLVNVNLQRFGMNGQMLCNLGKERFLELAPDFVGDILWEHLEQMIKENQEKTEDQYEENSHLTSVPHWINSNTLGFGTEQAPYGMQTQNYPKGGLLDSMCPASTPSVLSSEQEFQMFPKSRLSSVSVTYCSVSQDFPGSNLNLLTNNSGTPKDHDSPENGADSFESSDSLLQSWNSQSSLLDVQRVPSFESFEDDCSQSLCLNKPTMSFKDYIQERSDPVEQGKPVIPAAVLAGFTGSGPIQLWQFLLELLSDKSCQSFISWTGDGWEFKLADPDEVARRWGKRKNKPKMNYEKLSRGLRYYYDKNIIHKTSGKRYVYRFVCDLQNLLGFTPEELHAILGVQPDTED
As to conditions: protein: recombinant; tags: N-terminal GST; dsDNA, one strand shown. In short, it runs like this: as §1

For another assay, the target named is T9, SPDEF (Homo sapiens, UniProt O95238 1-335).
T9 sequence: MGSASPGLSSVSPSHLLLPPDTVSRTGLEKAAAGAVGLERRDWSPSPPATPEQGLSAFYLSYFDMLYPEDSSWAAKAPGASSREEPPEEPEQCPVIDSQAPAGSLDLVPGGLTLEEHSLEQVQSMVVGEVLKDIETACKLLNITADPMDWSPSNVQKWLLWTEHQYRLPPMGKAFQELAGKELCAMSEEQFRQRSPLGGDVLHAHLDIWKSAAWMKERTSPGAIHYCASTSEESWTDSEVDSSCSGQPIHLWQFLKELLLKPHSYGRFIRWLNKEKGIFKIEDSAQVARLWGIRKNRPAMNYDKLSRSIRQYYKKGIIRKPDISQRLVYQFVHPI
As to conditions: protein: recombinant; tags: N-terminal GST; dsDNA, one strand shown. Summed up:
as §1

A further assay concerns the target T10, ETV7 (Homo sapiens, UniProt Q9Y603 1-341).
T10 sequence: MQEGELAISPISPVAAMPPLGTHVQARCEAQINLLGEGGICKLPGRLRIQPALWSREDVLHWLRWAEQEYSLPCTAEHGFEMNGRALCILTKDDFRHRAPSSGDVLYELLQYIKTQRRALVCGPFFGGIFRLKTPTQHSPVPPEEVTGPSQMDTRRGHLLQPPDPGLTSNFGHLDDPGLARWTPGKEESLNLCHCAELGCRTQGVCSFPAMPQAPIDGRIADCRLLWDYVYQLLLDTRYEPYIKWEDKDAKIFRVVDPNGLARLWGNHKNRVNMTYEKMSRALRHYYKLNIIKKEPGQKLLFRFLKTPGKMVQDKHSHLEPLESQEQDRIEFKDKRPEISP
The following applies: protein: recombinant; tags: N-terminal GST; dsDNA, one strand shown. Summed up: as §1

In a further assay the target is T11, ELF5 (Homo sapiens, UniProt Q9UKW6-2 1-255).
T11 sequence: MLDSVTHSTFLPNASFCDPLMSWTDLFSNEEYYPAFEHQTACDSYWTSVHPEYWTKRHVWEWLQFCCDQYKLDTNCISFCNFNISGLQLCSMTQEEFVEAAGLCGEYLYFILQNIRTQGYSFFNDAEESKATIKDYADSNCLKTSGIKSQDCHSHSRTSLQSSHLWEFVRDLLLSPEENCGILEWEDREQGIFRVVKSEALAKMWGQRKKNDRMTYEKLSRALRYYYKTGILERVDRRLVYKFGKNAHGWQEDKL
The following applies: protein: recombinant; tags: N-terminal GST; dsDNA, one strand shown. Summed up:
as §1

In a further assay the target is T12, ETV3 (Homo sapiens, UniProt P41162-2 1-143).
T12 sequence: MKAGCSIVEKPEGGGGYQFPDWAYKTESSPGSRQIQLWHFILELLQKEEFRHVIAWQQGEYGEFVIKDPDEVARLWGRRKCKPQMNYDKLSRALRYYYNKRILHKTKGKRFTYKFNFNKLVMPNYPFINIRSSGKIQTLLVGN
As to conditions: protein: recombinant; tags: N-terminal GST; dsDNA, one strand shown. Summed up:
as §1

Another assay concerns the target ETV6 (Homo sapiens, UniProt P41212 1-452). As to conditions: protein: recombinant; tags: N-terminal GST; dsDNA, one strand shown. Summed up: as §1

ETV6, sequence (P41212 whole entry): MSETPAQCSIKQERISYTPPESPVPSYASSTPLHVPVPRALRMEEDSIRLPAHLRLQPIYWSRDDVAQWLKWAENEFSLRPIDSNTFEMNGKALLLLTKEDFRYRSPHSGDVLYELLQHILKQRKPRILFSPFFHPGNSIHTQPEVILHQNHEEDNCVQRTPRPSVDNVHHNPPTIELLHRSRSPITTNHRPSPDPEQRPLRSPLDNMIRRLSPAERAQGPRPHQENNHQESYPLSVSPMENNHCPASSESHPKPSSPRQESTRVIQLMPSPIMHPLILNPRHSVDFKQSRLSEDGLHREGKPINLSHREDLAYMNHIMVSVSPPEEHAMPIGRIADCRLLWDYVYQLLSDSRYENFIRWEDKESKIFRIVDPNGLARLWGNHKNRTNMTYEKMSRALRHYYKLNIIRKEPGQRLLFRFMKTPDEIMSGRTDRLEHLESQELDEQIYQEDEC
ETV5, sequence (P41161 whole entry): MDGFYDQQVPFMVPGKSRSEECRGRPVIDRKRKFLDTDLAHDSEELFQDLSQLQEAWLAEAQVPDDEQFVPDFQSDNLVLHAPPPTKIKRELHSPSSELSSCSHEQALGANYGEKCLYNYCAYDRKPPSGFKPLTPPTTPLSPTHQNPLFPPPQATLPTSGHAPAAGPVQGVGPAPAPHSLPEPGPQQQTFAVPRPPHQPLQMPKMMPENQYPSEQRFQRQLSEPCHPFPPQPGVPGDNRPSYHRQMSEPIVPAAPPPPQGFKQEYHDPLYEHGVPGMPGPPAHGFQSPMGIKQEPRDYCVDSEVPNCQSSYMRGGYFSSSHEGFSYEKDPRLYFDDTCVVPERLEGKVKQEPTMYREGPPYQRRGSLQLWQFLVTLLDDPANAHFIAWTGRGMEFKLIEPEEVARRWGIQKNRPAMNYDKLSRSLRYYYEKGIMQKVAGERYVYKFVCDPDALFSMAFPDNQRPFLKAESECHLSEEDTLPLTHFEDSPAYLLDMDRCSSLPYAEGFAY
ETV1, sequence (P50549 whole entry): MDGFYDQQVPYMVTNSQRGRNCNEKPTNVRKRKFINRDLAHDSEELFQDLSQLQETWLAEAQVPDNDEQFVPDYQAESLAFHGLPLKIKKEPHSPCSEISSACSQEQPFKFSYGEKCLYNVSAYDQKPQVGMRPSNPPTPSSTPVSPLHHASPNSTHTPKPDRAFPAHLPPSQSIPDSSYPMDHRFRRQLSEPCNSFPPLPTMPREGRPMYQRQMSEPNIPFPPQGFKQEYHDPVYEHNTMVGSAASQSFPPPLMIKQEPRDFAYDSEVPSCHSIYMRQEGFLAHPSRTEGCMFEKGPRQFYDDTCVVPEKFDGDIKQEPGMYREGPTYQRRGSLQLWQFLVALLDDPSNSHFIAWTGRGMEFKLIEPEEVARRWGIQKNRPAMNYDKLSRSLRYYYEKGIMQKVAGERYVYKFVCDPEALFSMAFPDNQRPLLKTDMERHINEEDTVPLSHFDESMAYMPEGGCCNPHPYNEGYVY
CRX, sequence (O43186 whole entry): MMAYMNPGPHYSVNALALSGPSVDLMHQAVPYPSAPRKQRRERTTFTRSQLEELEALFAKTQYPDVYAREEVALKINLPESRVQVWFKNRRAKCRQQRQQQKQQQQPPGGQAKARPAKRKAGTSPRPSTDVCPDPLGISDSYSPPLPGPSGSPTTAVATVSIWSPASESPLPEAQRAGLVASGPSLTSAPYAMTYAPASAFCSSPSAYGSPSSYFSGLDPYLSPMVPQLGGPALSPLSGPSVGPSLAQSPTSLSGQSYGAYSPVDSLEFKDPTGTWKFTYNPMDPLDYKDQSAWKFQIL
ELF4, sequence (Q99607 whole entry): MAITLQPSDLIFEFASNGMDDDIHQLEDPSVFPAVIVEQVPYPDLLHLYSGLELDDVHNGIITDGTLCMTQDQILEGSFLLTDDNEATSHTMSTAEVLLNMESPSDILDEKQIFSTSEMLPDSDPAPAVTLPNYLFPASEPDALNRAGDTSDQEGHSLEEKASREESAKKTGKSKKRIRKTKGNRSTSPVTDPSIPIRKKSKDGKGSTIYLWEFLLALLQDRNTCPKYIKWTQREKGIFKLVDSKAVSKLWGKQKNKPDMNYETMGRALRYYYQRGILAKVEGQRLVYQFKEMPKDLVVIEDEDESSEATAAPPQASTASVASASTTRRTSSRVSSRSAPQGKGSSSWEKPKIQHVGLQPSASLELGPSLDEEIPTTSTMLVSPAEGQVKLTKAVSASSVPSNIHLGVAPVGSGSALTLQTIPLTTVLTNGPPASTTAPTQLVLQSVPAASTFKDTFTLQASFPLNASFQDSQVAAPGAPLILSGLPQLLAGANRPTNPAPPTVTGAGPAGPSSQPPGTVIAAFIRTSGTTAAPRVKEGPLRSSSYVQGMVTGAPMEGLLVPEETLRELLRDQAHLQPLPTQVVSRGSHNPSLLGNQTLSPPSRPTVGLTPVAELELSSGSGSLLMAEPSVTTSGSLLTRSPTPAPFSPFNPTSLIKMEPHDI
HSF1, sequence (Q00613 whole entry): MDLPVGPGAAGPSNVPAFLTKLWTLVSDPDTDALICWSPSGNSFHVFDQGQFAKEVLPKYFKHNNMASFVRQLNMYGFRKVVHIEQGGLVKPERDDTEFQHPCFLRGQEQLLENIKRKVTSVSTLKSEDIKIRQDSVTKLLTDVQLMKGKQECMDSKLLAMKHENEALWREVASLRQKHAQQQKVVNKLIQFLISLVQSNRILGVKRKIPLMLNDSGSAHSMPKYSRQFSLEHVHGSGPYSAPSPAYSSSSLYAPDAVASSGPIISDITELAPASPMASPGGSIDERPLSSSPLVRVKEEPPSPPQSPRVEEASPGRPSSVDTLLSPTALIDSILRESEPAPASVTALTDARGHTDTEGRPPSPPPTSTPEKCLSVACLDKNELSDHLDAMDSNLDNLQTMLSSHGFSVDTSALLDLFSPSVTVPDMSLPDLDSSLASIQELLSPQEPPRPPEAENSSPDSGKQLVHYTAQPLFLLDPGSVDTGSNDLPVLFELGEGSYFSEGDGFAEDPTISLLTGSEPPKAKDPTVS

On to CTCCGG, for which the binding signal is 2 fold enrichment (6-mer frequency, TF over GST control) with FEV; 1.58 fold enrichment (6-mer frequency, TF over GST control) with ETV5; 1.18 fold enrichment (6-mer frequency, TF over GST control) with HSF1; 1.92 fold enrichment (6-mer frequency, TF over GST control) with SPIC; 1.56 fold enrichment (6-mer frequency, TF over GST control) with ELF4; 1.58 fold enrichment (6-mer frequency, TF over GST control) with ELK4. Besides, the binding signal was 1.48 fold enrichment (6-mer frequency, TF over GST control) with ETV2; 1.39 fold enrichment (6-mer frequency, TF over GST control) with ELF3; 1.02 fold enrichment (6-mer frequency, TF over GST control) in the assay with CRX; 1.64 fold enrichment (6-mer frequency, TF over GST control) with ETV1; 1.56 fold enrichment (6-mer frequency, TF over GST control) in the assay with ERF; 1.61 fold enrichment (6-mer frequency, TF over GST control) in the assay with ETV3L. In addition, the binding signal with ETS2 was 1.6 fold enrichment (6-mer frequency, TF over GST control); with SPDEF, 1.89 fold enrichment (6-mer frequency, TF over GST control); with ETV7 it was 1.32 fold enrichment (6-mer frequency, TF over GST control); in the assay with ELF5, 1.58 fold enrichment (6-mer frequency, TF over GST control); with ETV3 it was 1.62 fold enrichment (6-mer frequency, TF over GST control); with ETV6 it was 1.56 fold enrichment (6-mer frequency, TF over GST control).
